Experiment [1] addresses Estrogen receptor (Homo sapiens) (UniProt P03372). Kind of experiment: qHTS assay to identify small molecule antagonists of the estrogen receptor alpha (ER-alpha) signaling pathway using the BG1 cell line in the presence of 0.1 nM 17-beta-estradiol (AID 1259244). Note: nearly all actives have a fitted effect of over 50% in size. Note: potency is the fitted concentration of half-maximal effect. The method, boiled down:
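Luciferase signal from VM7Luc4E2 ERE-reporter cells, co-dosed with test compound and 0.1 nM final 17beta-estradiol for 22 h, read with ONE-Glo.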

A short description of experiment [2]: qHTS assay to identify small molecule phospholipidosis (PLD) inducers (AID 1259344; active = well fitted curve in the direction sought with a large enough effect; an effect the other way counts as inactive or inconclusive). The method, boiled down:
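Phospholipid accumulation was scored by imaging: fixed, Hoechst-counterstained HepG2 cells stained with LipidTOX Red after 24 h compound exposure at 37 C. Read-outs were pit count and pit intensity per well or per cell, with amiodarone and DMSO controls.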
(In general: In qHTS, concentration-response curves come from the screen itself.)

A short description of experiment [3]: qHTS assay to identify small molecule HDAC inhibitors (AID 1259364). Note: potency is the fitted concentration of half-maximal effect.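 Note: wild-type HCT-116 cells with endogenous class I/II HDAC activity; nearly all actives have a fitted effect of over 45% in size.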 The method in brief: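 HCT-116 wt cells, 1,500/well, overnight attach. Compounds (DMSO) 2 h, 37 °C. HDAC-Glo I/II, 30 min RT. Luminescence.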
Experiment [4] can be described thus: qHTS assay to identify small molecule HDAC inhibitors - cell viability counter screen (AID 1259365). Note: nearly all actives have a fitted effect of over 50% in size. Note: potency is the fitted concentration of half-maximal effect. The method, boiled down: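 Wild-type HCT-116 cells were seeded at 1,500 per well, incubated overnight at 37 C, then exposed to compounds in DMSO for 2hr. Viability was read by CellTiter-Glo luminescence after 30min at room temperature.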
Experiment [5] can be described thus: qHTS assay to identify small molecule agonists of the sonic hedgehog signaling (Shh) pathway - cell viability counter screen (AID 1259366). Note: nearly all actives have a fitted effect of over 50% in size. Note: potency is the fitted concentration of half-maximal effect. The method, boiled down: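 NIH/3T3-derived 3T3 Gli1-Luc cells (stable Gli1-responsive firefly luciferase reporter) were seeded, rested 4 hr at 37 C/5% CO2, then exposed to compounds in DMSO for 24 hr; viability was read by CellTiter-Fluor fluorescence in the same wells.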

Experiment [6] is described as follows: qHTS assay to identify small molecule antagonists of the sonic hedgehog signaling (Shh) pathway - cell viability counter screen (AID 1259367). Note: nearly all actives have a fitted effect of over 55% in size. Note: potency is the fitted concentration of half-maximal effect. The method in brief:
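Viability was read by CellTiter-Fluor fluorescence in the same wells, reagent added 23 hr into compound treatment and incubated 1 hr at 37C. The 3T3 Gli1-Luc reporter cells (2,000/well) received conditioned medium after compound and ran 24 hr.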

The nature of experiment [7]: qHTS assay to identify small molecule agonists of the sonic hedgehog signaling (Shh) pathway (AID 1259368; calls by dose curve; note: series mostly up to about 92 µM; nearly all actives have a fitted effect of over 15% in size). The method, boiled down:
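Following a 24 hr incubation with DMSO-dissolved compounds at 37 C, 5% CO2, Gli1-Luc NIH/3T3-derived cells received luciferase reagent for 30 min at room temperature prior to luminescence measurement.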

The nature of experiment [8]: qHTS assay to identify small molecule antagonists of the sonic hedgehog signaling (Shh) pathway (AID 1259369; calls by dose curve; note: nearly all actives have a fitted effect of over 45% in size; note: potency is the fitted concentration of half-maximal effect). The method, boiled down:
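Read-out is luminescence from a firefly luciferase gene controlled by the Gli1 response element, in 3T3Gli1-Luc cells pre-incubated 4hr then exposed to compounds and conditioned medium for 24hr.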

The nature of experiment [9]: qHTS assay to identify small molecule agonists of the androgen receptor (AR) signaling pathway in the presence of an antagonist - cell viability counter screen (AID 1259379). Note: nearly all actives have a fitted effect of over 25% in size. Note: potency is the fitted concentration of half-maximal effect. The method in brief: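 Each compound was tested at 15 concentrations on MDA-kb2 cells in the presence of 3.0uM nilutamide. Viability was measured by CellTiter-Fluor fluorescence after a 16 hr incubation at 37C in a CO2-free atmosphere.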

A short description of experiment [10]: qHTS assay to identify small molecule agonists of the estrogen receptor beta (ER-beta) signaling pathway - cell viability counter screen (AID 1259380). Note: nearly all actives have a fitted effect of over 30% in size. Note: potency is the fitted concentration of half-maximal effect. The method in brief:
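Compounds dissolved in DMSO were pin-transferred onto ER-beta-UAS-bla HEK293T cells that had settled 6 hr, and exposure ran 16 hr at 37C. Following the reporter read, CellTiter-Glo luminescence after 30 min at room temperature indicated cytotoxicity.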

Experiment [11] is described as follows: qHTS assay to identify small molecule antagonists of the estrogen receptor beta (ER-beta) signaling pathway - cell viability counter screen (AID 1259382). Note: nearly all actives have a fitted effect of over 55% in size. Note: potency is the fitted concentration of half-maximal effect. The method in brief:
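CellTiter-Glo ATP luminescence measured after the LiveBLAzer read in the same wells; ER-beta-UAS-bla HEK293T cells, 16 hr compound treatment with 1nM 17-beta-estradiol agonist at 37C, 5% CO2.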

Experiment [12] concerns the target Estrogen receptor (Homo sapiens) (UniProt P03372). Kind of experiment: qHTS assay to identify small molecule agonists of the estrogen receptor alpha (ER-alpha) signaling pathway in the presence of an antagonist (AID 1259383; calls by dose curve; note: top concentration of the series differs between compounds; nearly all actives have a fitted effect of over 15% in size). The method in brief:
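Luminescent ERE-luciferase reporter, VM7Luc4E2 cells (endogenous ER-alpha); 10.0nM ICI-182,780 final; 15-point compound titration; 22hr at 37C; ONE-Glo, 30min RT.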

A short description of experiment [13]: qHTS assay to identify small molecule agonists or antagonists of the thyroid stimulating hormone receptor (TSHR) signaling pathway - wild type cell line counter screen (AID 1259384; calls by dose curve; note: potency is the fitted concentration of half-maximal effect). The method, boiled down:
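Counter screen in untransfected Hek293: compounds (15-point titration, triplicate) plus phosphodiesterase inhibitor Ro20-1724 added after 18 h plating; 30 min RT. Intracellular cAMP via competitive d2/cryptate immunoassay, 1 h incubation.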

Experiment [14] addresses Thyrotropin receptor (Homo sapiens) (UniProt P16473). Kind of experiment: qHTS assay to identify small molecule antagonists of the thyroid stimulating hormone receptor (TSHR) signaling pathway (AID 1259385; calls by dose curve; note: nearly all actives have a fitted effect of over 20% in size; note: potency is the fitted concentration of half-maximal effect). The method in brief: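 Antagonist mode: compound-treated TSHR-expressing HEK293 cells were stimulated with 1.5 ng/mL TSH (final) in presence of Ro20-1724 for 30 min at RT. HTRF cAMP detection after 1 h; each compound tested at 15 concentrations, triplicate.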

In experiment [15] the target is Progesterone receptor (Homo sapiens) (UniProt P06401). Kind of experiment: qHTS assay to identify small molecule antagonists of the progesterone receptor (PR) signaling pathway (AID 1346795; active = well fitted inhibition curve with a large enough effect in the signal ratio in the repeat runs, not every such curve was filed as active; the % refers to the signal ratio; note: potency is the fitted concentration of half-maximal effect). The method in brief:
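PR-UAS-bla HEK293T cells carrying a UAS-driven beta-lactamase reporter were plated in medium with 2% charcoal-stripped FBS and rested 6 hr at 37C. Compounds were added with 1 nM R5020 (final) for 16 hr, then FRET substrate loaded 2 hr at room temperature.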

Experiment [16] can be described thus: qHTS assay to identify small molecule agonists of the estrogen receptor alpha (ER-alpha) signaling pathway in the presence of an antagonist - cell viability counter screen (AID 1259386).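 Note: cells exposed to compounds for 22 h at 37 °C before the viability read; nearly all actives have a fitted effect of over 30% in size.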 Note: potency is the fitted concentration of half-maximal effect. The method, boiled down:
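Using estrogen-depleted VM7Luc4E2 cells, the 15-concentration compound series was applied together with 10.0nM ICI-182,780 and incubated 22hr at 37C/5% CO2. Cell viability was then scored by CellTiter-Fluor.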

The target in experiment [17] is Estrogen receptor beta (Homo sapiens) (UniProt Q92731). Kind of experiment: qHTS assay to identify small molecule antagonists of the estrogen receptor beta (ER-beta) signaling pathway (AID 1259378; active = well fitted inhibition curve with a large enough effect in the signal ratio in the repeat runs, not every such curve was filed as active; the % refers to the signal ratio; note: potency is the fitted concentration of half-maximal effect). The method, boiled down:
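Antagonist mode: compounds added to beta-lactamase reporter HEK293T ER-beta-UAS cells stimulated with E2 (1nM final), 16 hr at 37C. LiveBLAzer B/G FRET substrate, 2 hours room temperature, fluorescence read-out.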

In experiment [18] the target is Androgen receptor (Homo sapiens) (UniProt P10275). Kind of experiment: qHTS assay to identify small molecule agonists of the androgen receptor (AR) signaling pathway in the presence of an antagonist (AID 1259381; calls by dose curve; note: nearly all actives have a fitted effect of over 15% in size). The method in brief: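 Plated MDA-kb2 cells (3,000/well) were pre-incubated 5hr, given nilutamide (3.0uM final) or buffer, then dosed with compounds in DMSO at 15 concentrations. Luciferase activity was quantified by luminescence after 16hr at 37C.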
Androgen receptor (Homo sapiens), sequence (P10275 whole entry, looked up): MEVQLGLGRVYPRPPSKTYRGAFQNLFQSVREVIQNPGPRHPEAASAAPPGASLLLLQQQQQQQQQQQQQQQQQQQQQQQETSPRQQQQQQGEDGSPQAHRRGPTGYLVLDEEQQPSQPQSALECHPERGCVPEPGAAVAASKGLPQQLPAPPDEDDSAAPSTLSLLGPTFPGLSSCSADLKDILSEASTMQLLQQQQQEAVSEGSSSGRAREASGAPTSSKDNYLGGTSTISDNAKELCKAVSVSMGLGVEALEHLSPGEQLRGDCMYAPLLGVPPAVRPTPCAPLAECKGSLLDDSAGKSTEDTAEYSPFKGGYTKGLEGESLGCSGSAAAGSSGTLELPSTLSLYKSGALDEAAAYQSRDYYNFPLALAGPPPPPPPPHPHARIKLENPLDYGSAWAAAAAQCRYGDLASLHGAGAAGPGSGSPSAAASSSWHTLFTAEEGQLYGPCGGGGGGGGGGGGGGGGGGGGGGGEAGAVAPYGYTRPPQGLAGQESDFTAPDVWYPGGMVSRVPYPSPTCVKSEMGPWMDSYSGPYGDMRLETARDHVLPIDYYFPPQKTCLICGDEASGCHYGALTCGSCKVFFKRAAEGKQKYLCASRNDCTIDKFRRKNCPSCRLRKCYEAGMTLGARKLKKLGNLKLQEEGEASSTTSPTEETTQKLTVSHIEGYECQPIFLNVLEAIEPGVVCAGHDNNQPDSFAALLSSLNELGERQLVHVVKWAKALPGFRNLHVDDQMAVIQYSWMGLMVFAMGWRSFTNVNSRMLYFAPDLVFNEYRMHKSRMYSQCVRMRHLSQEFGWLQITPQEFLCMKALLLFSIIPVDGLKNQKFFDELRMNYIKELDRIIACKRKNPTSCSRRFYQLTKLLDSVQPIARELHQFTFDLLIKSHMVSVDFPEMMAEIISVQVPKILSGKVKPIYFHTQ

The target of experiment [19] is Estrogen receptor beta (Homo sapiens) (UniProt Q92731). Kind of experiment: qHTS assay to identify small molecule agonists of the estrogen receptor beta (ER-beta) signaling pathway (AID 1259377; active = well fitted activation curve with a large enough effect in the signal ratio in the repeat runs, not every such curve was filed as active; the % refers to the signal ratio). The method in brief:
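ER-beta-UAS-bla HEK293T (GripTite) cells carrying a UAS-driven beta-lactamase reporter, in medium with 2% charcoal-stripped FBS, were exposed to compounds for 16 hr at 37C; LiveBLAzer B/G FRET substrate was then added and fluorescence read after 2 hours at room temperature.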

The target in experiment [20] is Progesterone receptor (Homo sapiens) (UniProt P06401). Kind of experiment: qHTS assay to identify small molecule agonists of the progesterone receptor (PR) signaling pathway (AID 1346784; calls by dose curve; note: nearly all actives have a fitted effect of over 30% in size). The method, boiled down: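 PR-UAS-bla HEK 293T cells carrying a UAS-driven beta-lactamase reporter were seeded in medium with 2% charcoal-stripped FBS, preincubated 6 hr at 37C, then exposed to compounds in DMSO for 16 hr; agonism was read by LiveBLAzer B/G FRET fluorescence.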
Progesterone receptor (Homo sapiens), sequence (P06401 whole entry, looked up): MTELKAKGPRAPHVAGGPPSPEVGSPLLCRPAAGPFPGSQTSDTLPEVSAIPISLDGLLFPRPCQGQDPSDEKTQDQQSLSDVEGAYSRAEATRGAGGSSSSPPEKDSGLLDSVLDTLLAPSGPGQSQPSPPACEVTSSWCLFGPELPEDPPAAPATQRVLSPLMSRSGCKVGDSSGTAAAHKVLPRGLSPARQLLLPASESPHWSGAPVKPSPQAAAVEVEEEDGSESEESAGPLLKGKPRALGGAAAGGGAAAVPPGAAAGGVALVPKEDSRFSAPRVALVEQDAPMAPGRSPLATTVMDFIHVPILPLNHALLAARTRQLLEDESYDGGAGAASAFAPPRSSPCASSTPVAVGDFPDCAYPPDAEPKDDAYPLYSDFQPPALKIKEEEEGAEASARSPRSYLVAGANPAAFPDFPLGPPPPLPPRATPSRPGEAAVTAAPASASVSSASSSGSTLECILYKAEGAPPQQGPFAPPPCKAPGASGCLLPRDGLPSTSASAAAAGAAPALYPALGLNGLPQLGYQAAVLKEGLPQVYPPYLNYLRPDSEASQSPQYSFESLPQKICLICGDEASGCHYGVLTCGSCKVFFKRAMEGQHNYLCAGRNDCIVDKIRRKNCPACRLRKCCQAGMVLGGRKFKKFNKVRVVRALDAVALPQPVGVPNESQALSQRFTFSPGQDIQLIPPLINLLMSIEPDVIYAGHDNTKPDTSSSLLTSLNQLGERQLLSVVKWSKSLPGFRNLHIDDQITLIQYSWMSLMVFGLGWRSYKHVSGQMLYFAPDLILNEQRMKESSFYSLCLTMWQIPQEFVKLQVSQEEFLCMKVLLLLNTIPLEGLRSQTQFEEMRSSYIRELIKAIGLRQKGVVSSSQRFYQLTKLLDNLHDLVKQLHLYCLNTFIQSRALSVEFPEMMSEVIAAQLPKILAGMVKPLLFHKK

Each structure is given as a SMILES string. Several values for one entry are separate records, joined by “and”; a condition that tells them apart may be missing. Equal entries are not always repeated. Results filed as inconclusive are left out. Activity calls are given as the source filed them. Unless noted, calls come from the whole dose curve; as a rule, active = well fitted curve in the direction sought with a large enough effect in the repeat runs; inconclusive = weak or mixed curves; inactive = no such curve, though single readings can be large; an effect the other way counts as inactive or inconclusive.

Estrogen receptor beta (Homo sapiens), sequence (Q92731 whole entry, looked up): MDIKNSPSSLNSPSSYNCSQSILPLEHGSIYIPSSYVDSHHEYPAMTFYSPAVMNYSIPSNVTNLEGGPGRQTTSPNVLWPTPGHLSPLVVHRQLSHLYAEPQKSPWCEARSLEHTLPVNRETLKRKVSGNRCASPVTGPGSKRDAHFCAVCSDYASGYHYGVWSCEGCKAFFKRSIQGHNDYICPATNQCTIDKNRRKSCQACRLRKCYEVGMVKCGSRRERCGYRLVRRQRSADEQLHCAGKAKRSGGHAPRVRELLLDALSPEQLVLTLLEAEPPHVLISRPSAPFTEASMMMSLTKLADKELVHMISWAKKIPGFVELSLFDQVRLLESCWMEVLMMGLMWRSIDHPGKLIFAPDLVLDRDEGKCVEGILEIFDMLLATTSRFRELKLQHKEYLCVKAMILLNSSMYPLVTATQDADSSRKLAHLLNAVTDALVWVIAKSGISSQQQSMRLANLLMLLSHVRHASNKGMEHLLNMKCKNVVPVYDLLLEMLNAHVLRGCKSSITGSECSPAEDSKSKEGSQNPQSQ
Thyrotropin receptor (Homo sapiens), sequence (P16473 whole entry, looked up): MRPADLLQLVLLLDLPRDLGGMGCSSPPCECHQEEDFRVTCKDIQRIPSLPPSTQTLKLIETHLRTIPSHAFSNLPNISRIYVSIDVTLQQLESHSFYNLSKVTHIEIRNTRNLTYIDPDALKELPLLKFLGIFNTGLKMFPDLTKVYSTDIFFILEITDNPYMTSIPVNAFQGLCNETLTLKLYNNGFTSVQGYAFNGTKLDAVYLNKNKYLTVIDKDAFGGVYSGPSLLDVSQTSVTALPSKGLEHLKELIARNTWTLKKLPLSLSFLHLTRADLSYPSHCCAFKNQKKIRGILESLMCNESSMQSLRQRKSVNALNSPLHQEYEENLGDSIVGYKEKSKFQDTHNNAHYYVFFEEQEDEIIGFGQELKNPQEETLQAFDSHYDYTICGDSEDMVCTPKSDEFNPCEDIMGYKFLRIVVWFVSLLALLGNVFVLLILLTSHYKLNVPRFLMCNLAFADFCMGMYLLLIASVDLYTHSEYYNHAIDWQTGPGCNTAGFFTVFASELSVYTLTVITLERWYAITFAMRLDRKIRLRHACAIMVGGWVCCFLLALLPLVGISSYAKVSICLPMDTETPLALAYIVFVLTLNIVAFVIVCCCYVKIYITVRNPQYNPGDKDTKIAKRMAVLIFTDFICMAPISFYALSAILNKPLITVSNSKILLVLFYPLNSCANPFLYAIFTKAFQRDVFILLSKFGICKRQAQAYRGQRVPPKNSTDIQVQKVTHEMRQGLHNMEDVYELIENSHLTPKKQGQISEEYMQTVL
Estrogen receptor (Homo sapiens), sequence (P03372 whole entry, looked up): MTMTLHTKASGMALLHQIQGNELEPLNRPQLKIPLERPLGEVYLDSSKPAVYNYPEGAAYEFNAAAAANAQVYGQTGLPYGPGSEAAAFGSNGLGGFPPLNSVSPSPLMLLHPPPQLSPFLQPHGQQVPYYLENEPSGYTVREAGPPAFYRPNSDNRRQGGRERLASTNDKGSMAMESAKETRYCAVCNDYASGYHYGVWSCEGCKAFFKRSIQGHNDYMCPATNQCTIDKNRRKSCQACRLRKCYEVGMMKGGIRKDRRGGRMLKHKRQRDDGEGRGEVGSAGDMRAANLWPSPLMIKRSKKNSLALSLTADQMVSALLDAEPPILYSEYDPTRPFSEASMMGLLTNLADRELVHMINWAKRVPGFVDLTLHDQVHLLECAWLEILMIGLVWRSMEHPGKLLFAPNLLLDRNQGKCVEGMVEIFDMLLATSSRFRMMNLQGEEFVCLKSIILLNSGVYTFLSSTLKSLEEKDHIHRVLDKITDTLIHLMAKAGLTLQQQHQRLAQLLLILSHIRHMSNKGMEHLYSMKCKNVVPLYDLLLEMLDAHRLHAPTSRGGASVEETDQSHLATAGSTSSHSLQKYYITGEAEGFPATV

Take `O=C(O)C(Cl)Cl`: the Potency result in experiment [1], in [3], in experiment [4], in [5], in experiment [6] and in experiment [8] was “inactive” each time. Besides, the Potency entry in experiment [9], in [10], in experiment [11], in [12], in experiment [13] and in experiment [14] was “inactive” each time. In addition, in experiment [15], the Potency result was “inactive”. The compound was called inactive in [2] and in experiment [7].

For `O=P1(N(CCCl)CCCl)NCCCO1` (stereo unspecified), the Potency result in experiment [1], in experiment [3], in experiment [4], in experiment [5], in experiment [6] and in experiment [8] was “inactive” each time. The Potency result in [9], in experiment [10], in experiment [11], in experiment [12], in [13] and in [14] was “inactive” each time. For the same compound, the Potency result in experiment [16] and in experiment [15] was “inactive” each time. For the same compound, the compound was called inactive in experiment [2] and in experiment [7].

In the case of `CC(=O)[O][Hg][c]1ccccc1`, the Potency in [1] is 2.71 µM (active) and 6.86 µM (active) and 8.41 µM (active); in experiment [3] it was 21.5 µM (active) and 8.63 µM (active) and 13.3 µM (active); in experiment [4], 3.82 µM (active) and 6.11 µM (active) and 16.8 µM (active); in [5], 606 nM (active) and 1.37 µM (active) and 1.5 µM (active); in experiment [6] it was 1.08 µM (active) and 2.17 µM (active) and 1.33 µM (active); in [8], 121 nM (active) and 61.1 nM (active) and 8.4 nM (active). Also, the Potency was 3.44 µM (active) in [17]; 4.29 µM (active) and 6.86 µM (active) and 7.5 µM (active) in [9]; 1.92 µM (active) and 3.86 µM (active) and 5.31 µM (active) in experiment [10]; 3.04 µM (active) and 4.33 µM (active) and 8.41 µM (active) in [11]; 2.07 µM (active) and 5.88 µM (active) and 4.92 µM (active) in [13]; 60.6 µM (active) and 68.6 µM (active) in experiment [14]. Also, the Potency was 7.63 µM (active) and 13.7 µM (active) and 26.6 µM (active) in experiment [16]; 2.15 µM (active) in experiment [15]. Also, the result in [2], in experiment [7] and in experiment [18] was inactive. In addition, in [12], the Potency result was “inactive”.

On to `C[N+](C)(C)Cc1ccccc1`, for which the Potency entry in [1], in experiment [3], in experiment [4], in [5], in experiment [6] and in experiment [8] was “inactive” throughout. The Potency result in [9], in experiment [10], in experiment [11], in experiment [12], in experiment [13] and in experiment [14] was “inactive” each time. Also, in experiment [15], the Potency entry was “inactive”. Further, the compound was classed as inactive in [7].

As to `COP(=O)(OC)OC=C(Cl)Cl`, the Potency result in experiment [1], in experiment [3], in experiment [4], in experiment [5], in experiment [6] and in experiment [8] was “inactive” in each case. Moreover, the Potency result in experiment [17], in experiment [9], in [10], in experiment [11], in experiment [12] and in [15] was “inactive” each time. For the same compound, the compound was called inactive in experiment [2], in experiment [7] and in [19].

For `COCC(=O)N(c1c(C)cccc1C)C(C)C(=O)OC` (stereo unspecified), the Potency entry in experiment [1], in experiment [3], in experiment [4], in experiment [5], in experiment [6] and in experiment [8] was “inactive” in each case. The Potency entry in [17], in [9], in experiment [10], in experiment [11], in [12] and in experiment [13] was “inactive” throughout. Moreover, the Potency result in experiment [14], in experiment [20] and in experiment [15] was “inactive” in each case. The outcome in experiment [2], in experiment [7] and in experiment [19] was inactive.

The values above are taken from PubChem BioAssay (Tox21).
